Experimental data reported in PMC7862700, “An all-to-all approach to the identification of sequence-specific readers for epigenetic DNA modifications on cytosine”.

Experiments:
Test in all cases: DAPPL (digital affinity profiling via proximity ligation, sequencing); 10 mM Tris-HCl pH 7.5, 50 mM NaCl, 1 mM DTT, 4% glycerol, room temperature, 30 min; GST-TFs on glutathione beads, 16-mer random dsDNA library, 0.1% formaldehyde crosslink after washing; high values mean tight binding
FEV = target: T1, FEV (Homo sapiens, UniProt Q99581 1-238); conditions: protein: recombinant; tags: N-terminal GST; dsDNA, one strand shown
T1 sequence: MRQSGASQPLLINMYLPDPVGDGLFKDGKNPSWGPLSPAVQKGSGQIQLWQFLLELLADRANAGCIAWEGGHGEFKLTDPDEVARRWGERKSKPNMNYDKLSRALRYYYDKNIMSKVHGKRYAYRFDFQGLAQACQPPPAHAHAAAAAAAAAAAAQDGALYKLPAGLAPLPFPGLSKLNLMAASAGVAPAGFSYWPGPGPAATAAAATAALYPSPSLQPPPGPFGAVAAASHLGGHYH
In short: (§1)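 Binding signal is given per hexamer as its read frequency for a factor divided by its frequency in the tag-only sample. GST-fused human transcription factors were expressed in yeast, captured on glutathione beads, barcoded with DNA and pooled with that sample, then incubated with 200 nmole of a 16-mer random double-stranded DNA library in Tris/NaCl/DTT/glycerol buffer for 30 min at room temperature. The pools were then washed, crosslinked, proximity-ligated, amplified by PCR and sequenced on an Illumina NextSeq500.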

ETV5 = ETV5 (Homo sapiens, UniProt P41161 1-510); conditions: protein: recombinant; tags: N-terminal GST; dsDNA, one strand shown
In short: as §1

HSF1 = HSF1 (Homo sapiens, UniProt Q00613 1-529); conditions: protein: recombinant; tags: N-terminal GST; chain copies: 3; dsDNA, one strand shown
In short: as §1

SPIC = target: T2, SPIC (Homo sapiens, UniProt Q8N5J4 1-248); conditions: protein: recombinant; tags: N-terminal GST; dsDNA, one strand shown
T2 sequence: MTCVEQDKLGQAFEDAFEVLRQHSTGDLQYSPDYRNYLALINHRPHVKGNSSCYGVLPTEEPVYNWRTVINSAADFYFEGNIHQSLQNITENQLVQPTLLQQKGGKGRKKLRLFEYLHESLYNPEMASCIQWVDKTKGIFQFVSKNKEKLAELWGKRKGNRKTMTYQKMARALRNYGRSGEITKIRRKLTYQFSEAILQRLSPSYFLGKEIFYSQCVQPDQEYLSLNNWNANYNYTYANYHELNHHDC
In short: as §1

ELF4 = ELF4 (Homo sapiens, UniProt Q99607 1-663); conditions: protein: recombinant; tags: N-terminal GST; dsDNA, one strand shown
In short: as §1

ELK4 = target: T3, ELK4 (Homo sapiens, UniProt P28324-2 1-405); conditions: protein: recombinant; tags: N-terminal GST; dsDNA, one strand shown
T3 sequence: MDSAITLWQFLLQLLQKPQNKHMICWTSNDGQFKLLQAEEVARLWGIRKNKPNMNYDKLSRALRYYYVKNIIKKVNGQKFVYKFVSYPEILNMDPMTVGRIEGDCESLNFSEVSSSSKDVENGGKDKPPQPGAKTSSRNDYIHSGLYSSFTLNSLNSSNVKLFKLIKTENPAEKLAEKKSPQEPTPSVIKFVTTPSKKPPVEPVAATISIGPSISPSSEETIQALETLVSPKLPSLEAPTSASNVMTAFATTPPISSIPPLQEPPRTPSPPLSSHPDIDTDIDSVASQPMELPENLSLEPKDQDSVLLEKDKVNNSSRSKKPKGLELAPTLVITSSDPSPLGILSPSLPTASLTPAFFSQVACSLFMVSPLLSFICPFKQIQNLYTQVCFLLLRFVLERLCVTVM
In short: as §1

ETV2 = target: T4, ETV2 (Homo sapiens, UniProt O00321 1-342); conditions: protein: recombinant; tags: N-terminal GST; dsDNA, one strand shown
T4 sequence: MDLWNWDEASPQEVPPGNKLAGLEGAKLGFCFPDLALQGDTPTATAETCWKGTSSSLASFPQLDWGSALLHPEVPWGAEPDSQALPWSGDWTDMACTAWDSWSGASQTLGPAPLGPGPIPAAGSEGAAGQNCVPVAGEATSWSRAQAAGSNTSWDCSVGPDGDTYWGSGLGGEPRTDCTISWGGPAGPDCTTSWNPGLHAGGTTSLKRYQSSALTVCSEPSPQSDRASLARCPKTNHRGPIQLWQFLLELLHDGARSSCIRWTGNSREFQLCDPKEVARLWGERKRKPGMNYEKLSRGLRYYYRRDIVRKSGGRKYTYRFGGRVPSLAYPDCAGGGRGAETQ
In short: as §1

ELF3 = target: T5, ELF3 (Homo sapiens, UniProt P78545 1-371); conditions: protein: recombinant; tags: N-terminal GST; dsDNA, one strand shown
T5 sequence: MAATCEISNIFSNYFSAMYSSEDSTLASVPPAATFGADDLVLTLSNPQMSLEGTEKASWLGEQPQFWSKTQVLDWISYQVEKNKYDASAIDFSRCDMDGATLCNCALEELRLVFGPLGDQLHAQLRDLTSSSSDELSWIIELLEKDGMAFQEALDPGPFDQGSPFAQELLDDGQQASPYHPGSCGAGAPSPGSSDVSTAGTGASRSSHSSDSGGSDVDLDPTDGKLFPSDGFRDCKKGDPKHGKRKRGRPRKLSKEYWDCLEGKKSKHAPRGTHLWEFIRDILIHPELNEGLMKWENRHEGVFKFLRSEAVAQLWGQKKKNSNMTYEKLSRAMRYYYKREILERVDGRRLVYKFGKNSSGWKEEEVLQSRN
In short: as §1

CRX = CRX (Homo sapiens, UniProt O43186 1-299); conditions: protein: recombinant; tags: N-terminal GST; dsDNA, one strand shown
In short: as §1

ETV1 = ETV1 (Homo sapiens, UniProt P50549 1-477); conditions: protein: recombinant; tags: N-terminal GST; dsDNA, one strand shown
In short: as §1

ERF = target: T6, ERF (Homo sapiens, UniProt P50548 1-548); conditions: protein: recombinant; tags: N-terminal GST; dsDNA, one strand shown
T6 sequence: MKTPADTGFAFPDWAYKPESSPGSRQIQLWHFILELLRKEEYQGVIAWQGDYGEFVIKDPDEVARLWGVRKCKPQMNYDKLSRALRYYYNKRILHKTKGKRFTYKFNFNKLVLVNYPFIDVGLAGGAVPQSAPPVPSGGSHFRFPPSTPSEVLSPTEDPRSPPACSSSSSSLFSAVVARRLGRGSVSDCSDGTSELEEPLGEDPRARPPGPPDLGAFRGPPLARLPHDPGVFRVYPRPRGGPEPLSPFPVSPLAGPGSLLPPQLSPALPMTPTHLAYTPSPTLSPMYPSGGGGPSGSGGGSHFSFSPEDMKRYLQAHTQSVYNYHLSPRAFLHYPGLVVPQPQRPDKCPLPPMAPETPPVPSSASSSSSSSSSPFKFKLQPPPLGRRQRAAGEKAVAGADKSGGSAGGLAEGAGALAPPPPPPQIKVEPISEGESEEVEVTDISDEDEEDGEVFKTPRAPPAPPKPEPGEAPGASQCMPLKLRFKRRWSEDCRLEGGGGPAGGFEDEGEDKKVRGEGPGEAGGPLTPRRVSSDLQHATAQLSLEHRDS
In short: as §1

ETV3L = target: T7, ETV3L (Homo sapiens, UniProt Q6ZN32 1-361); conditions: protein: recombinant; tags: N-terminal GST; dsDNA, one strand shown
T7 sequence: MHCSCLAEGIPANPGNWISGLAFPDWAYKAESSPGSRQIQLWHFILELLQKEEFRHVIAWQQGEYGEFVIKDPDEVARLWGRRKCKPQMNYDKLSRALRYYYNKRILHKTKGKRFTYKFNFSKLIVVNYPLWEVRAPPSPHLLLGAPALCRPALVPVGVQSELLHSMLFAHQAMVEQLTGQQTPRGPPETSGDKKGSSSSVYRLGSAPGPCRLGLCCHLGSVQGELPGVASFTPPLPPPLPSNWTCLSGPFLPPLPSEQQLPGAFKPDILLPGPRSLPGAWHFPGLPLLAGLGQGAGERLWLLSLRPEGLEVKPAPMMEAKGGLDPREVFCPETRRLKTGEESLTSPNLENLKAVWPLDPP
In short: as §1

ETS2 = target: T8, ETS2 (Homo sapiens, UniProt P15036 1-469); conditions: protein: recombinant; tags: N-terminal GST; dsDNA, one strand shown
T8 sequence: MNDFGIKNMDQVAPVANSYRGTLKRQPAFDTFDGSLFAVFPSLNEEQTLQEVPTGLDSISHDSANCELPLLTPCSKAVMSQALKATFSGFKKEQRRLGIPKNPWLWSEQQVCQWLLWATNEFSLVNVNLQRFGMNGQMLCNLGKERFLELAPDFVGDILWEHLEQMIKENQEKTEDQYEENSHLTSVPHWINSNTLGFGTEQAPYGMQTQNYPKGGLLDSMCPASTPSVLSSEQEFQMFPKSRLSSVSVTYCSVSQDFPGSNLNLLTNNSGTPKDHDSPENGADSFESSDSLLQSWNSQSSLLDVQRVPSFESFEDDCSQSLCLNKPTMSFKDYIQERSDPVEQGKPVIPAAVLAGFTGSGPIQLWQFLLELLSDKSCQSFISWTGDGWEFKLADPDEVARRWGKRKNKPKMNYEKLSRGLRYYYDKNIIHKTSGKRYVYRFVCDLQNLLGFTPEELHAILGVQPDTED
In short: as §1

SPDEF = target: T9, SPDEF (Homo sapiens, UniProt O95238 1-335); conditions: protein: recombinant; tags: N-terminal GST; dsDNA, one strand shown
T9 sequence: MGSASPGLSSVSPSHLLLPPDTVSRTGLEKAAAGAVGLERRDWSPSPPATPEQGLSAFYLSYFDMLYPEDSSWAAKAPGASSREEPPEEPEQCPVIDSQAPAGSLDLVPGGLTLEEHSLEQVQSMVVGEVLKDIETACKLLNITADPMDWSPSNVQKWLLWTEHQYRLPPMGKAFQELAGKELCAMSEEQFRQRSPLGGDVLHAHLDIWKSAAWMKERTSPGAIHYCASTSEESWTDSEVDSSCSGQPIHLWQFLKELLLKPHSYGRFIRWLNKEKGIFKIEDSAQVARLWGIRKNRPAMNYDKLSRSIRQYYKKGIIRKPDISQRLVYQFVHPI
In short: as §1

ETV7 = target: T10, ETV7 (Homo sapiens, UniProt Q9Y603 1-341); conditions: protein: recombinant; tags: N-terminal GST; dsDNA, one strand shown
T10 sequence: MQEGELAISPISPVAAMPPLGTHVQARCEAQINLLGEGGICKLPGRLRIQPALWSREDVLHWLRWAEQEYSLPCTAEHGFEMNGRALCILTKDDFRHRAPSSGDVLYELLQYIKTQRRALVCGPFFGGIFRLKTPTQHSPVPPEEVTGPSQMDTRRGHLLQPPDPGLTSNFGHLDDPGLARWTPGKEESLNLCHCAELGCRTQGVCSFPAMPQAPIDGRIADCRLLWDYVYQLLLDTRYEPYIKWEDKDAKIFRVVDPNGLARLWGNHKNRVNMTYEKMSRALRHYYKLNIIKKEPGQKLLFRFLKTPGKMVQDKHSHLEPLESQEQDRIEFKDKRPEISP
In short: as §1

ELF5 = target: T11, ELF5 (Homo sapiens, UniProt Q9UKW6-2 1-255); conditions: protein: recombinant; tags: N-terminal GST; dsDNA, one strand shown
T11 sequence: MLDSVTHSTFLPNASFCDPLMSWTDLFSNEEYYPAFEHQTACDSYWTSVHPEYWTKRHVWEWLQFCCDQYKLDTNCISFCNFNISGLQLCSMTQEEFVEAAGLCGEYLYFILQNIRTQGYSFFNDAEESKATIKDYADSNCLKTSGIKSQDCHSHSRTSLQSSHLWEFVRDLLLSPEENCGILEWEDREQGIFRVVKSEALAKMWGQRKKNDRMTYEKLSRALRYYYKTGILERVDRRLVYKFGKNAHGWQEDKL
In short: as §1

ETV3 = target: T12, ETV3 (Homo sapiens, UniProt P41162-2 1-143); conditions: protein: recombinant; tags: N-terminal GST; dsDNA, one strand shown
T12 sequence: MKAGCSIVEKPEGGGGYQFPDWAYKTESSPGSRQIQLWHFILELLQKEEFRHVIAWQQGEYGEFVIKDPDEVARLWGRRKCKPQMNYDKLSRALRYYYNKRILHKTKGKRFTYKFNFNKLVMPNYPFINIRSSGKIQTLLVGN
In short: as §1

ETV6 = ETV6 (Homo sapiens, UniProt P41212 1-452); conditions: protein: recombinant; tags: N-terminal GST; dsDNA, one strand shown
In short: as §1

Chain of ETV1 (P50549 whole entry): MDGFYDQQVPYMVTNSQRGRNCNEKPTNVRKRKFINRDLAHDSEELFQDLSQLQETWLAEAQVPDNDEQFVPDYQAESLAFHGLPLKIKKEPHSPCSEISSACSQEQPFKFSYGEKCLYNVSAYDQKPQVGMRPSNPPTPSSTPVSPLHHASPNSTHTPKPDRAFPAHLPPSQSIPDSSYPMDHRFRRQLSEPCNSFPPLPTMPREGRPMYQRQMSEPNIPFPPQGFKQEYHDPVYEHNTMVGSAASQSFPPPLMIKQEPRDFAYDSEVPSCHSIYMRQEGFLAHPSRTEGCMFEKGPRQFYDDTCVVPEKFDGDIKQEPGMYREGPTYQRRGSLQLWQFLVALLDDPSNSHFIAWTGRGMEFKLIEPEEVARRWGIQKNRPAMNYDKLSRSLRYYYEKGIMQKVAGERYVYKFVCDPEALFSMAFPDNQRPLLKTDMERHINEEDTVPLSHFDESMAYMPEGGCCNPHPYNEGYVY
Chain of CRX (O43186 whole entry): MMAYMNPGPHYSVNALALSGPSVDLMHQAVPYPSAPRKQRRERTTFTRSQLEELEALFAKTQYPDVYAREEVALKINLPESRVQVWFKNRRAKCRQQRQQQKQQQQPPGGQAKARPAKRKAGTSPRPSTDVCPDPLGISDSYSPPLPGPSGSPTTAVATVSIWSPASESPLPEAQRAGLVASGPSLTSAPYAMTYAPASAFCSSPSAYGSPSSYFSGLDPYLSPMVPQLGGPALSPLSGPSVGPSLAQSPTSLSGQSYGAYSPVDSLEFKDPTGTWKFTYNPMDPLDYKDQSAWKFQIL
Chain of ELF4 (Q99607 whole entry): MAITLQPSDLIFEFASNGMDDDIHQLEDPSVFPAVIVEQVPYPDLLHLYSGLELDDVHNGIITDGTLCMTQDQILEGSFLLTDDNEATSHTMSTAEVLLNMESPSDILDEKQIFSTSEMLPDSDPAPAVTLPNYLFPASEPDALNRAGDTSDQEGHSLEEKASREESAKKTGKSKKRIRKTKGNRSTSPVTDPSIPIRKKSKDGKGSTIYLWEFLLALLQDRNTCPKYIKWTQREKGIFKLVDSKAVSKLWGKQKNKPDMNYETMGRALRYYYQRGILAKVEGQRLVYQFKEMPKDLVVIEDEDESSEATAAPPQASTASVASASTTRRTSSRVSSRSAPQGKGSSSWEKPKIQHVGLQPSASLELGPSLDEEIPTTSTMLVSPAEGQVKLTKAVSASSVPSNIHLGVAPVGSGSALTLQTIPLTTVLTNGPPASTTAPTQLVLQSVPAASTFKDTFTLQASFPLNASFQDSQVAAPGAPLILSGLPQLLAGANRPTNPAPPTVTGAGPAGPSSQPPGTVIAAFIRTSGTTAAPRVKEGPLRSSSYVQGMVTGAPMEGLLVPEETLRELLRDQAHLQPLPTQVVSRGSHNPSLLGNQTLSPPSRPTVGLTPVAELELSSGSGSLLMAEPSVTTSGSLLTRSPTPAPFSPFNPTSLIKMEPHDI
Chain of HSF1 (Q00613 whole entry): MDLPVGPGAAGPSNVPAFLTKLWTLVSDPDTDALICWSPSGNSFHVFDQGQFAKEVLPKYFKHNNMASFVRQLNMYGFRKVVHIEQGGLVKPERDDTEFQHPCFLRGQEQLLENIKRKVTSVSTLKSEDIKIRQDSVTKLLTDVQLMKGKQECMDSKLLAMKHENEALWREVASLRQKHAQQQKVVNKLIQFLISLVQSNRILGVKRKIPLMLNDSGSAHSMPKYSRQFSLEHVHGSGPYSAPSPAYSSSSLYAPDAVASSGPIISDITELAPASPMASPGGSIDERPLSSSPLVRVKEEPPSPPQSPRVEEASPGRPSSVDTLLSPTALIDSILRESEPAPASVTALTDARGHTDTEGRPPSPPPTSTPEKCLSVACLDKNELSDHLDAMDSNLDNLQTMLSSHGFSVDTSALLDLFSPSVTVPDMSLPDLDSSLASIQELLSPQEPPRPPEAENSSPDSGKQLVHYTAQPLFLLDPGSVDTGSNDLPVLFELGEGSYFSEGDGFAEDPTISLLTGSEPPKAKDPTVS
Chain of ETV5 (P41161 whole entry): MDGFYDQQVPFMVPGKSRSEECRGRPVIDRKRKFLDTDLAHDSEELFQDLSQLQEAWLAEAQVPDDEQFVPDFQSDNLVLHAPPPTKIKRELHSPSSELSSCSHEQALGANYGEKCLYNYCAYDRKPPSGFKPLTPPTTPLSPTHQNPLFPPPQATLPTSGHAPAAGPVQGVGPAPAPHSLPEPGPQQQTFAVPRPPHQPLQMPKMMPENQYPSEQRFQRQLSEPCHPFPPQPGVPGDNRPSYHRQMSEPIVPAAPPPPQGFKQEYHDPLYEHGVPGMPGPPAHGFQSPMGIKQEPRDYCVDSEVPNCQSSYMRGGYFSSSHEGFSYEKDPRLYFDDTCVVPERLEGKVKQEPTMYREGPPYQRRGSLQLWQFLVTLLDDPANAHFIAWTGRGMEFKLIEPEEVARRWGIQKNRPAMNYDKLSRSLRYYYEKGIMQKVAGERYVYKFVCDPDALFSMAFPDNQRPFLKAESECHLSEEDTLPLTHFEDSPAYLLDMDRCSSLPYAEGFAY
Chain of ETV6 (P41212 whole entry): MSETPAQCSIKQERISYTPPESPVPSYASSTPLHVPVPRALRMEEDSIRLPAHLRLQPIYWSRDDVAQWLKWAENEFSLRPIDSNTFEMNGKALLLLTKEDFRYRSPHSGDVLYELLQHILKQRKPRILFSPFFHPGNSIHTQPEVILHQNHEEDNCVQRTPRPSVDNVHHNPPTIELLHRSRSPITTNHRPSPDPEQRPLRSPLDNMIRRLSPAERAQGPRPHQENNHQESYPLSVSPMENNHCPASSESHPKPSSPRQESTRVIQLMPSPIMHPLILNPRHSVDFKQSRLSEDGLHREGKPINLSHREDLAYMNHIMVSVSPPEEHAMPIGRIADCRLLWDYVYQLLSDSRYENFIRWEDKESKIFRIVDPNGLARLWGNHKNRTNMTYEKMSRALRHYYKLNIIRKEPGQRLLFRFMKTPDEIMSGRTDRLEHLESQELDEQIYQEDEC

With GAAGCT the binding signal (FEV) was 1.48 fold enrichment (6-mer frequency, TF over GST control), the binding signal (ETV5) was 1.62 fold enrichment (6-mer frequency, TF over GST control) and the binding signal (HSF1) was 1.74 fold enrichment (6-mer frequency, TF over GST control). The binding signal (SPIC) was 1.44 fold enrichment (6-mer frequency, TF over GST control), the binding signal (ELF4) was 1.49 fold enrichment (6-mer frequency, TF over GST control) and the binding signal (ELK4) was 1.69 fold enrichment (6-mer frequency, TF over GST control). The binding signal (ETV2) was 1.56 fold enrichment (6-mer frequency, TF over GST control), the binding signal (ELF3) was 1.47 fold enrichment (6-mer frequency, TF over GST control) and the binding signal (CRX) was 1.47 fold enrichment (6-mer frequency, TF over GST control). The binding signal (ETV1) was 1.57 fold enrichment (6-mer frequency, TF over GST control), the binding signal (ERF) was 1.59 fold enrichment (6-mer frequency, TF over GST control) and the binding signal (ETV3L) was 1.58 fold enrichment (6-mer frequency, TF over GST control). For the same sequence, the binding signal (ETS2) was 1.54 fold enrichment (6-mer frequency, TF over GST control), the binding signal (SPDEF) was 1.51 fold enrichment (6-mer frequency, TF over GST control) and the binding signal (ETV7) was 1.54 fold enrichment (6-mer frequency, TF over GST control). The binding signal (ELF5) was 1.71 fold enrichment (6-mer frequency, TF over GST control), the binding signal (ETV3) was 1.75 fold enrichment (6-mer frequency, TF over GST control) and the binding signal (ETV6) was 1.59 fold enrichment (6-mer frequency, TF over GST control).
